Source: PubChem BioAssay
In the library only some 5.1% were active in any assay of this set; here they are far more common.
NR3A LBD binder: modulates the human NR3A ligand-binding domain; NR3A LBD differential scanning fluorimetry, Tm shift; 0% = protein alone, 100% = glycine-bound protein; Tm shift relative to glycine control, % at 25 µM; hit rate 2.5% among 340,000;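 active = melting temperature shift of at least 10% of the positive control shift, at one fixed dose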
TMEM16A inh: blocks the mouse calcium-activated chloride channel TMEM16A. normalized B-score (activity score, 25-100; higher = stronger inhibition) at 10 µM. hit rate 1.2% among 310,000. HEK293 TMEM16A/YFP iodide influx fluorescence, ionomycin. Q8BHY3;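 active = ratio plate-corrected score three or more library SD toward inhibition, starting fluorescence score within five deviations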;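 also: score derived from kinetic fluorescence span divided by baseline fluorescence per well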
MPTP block: permeability transition pore inhibition; hit rate 1.4% among 360,000; inhibition, % at 10 µM; isolated mouse mitochondria, Ca2+ swelling absorbance, 30 min; AID 602449;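 active = inhibition of 50% or more, scaled per plate between neutral and stimulator controls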;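 also: 0% = DMSO wells given calcium and 100% = 1 mM EGTA wells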
CRFBP-R2 block: blocks CRF-induced signaling of the CRF-BP/CRF-R2 complex; HEK293 CRF-R2/CRF-BP, CRF-induced calcium fluorescence; inhibition, % at 11.8 µM; hit rate 0.59% among 350,000;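 active = inhibition of the ligand-induced calcium signal above about 50% at the single tested concentration, limit read from the data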
CRFBP-R2 agonist: CRF-BP/CRF-R2 complex agonism; HEK293 CRF-R2/CRF-BP, calcium dye fluorescence (FLIPR); percent of saturating CRF peptide response; activation, % at 13.2 µM; hit rate 0.46% among 350,000; AID 588473;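 active = activation of at least 50%, plus an integration ratio under a set limit after plate pattern correction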;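 also: plate controls were neutral control wells without compound for no effect and CRF at EC100 for full effect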
TMEM16A act: mouse TMEM16A channel activation, primary screen | Q8BHY3 | HEK293 TMEM16A/YFP-H148Q/I152L, iodide quench fluorescence; hits give low values | B-score at 10 µM | hit rate 0.3% among 340,000 | AID 623877;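 active = fluorescence-ratio B-score plate-corrected deviation score at least 3 library SD below zero, with starting fluorescence score within 5 deviations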;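 also: channel opened by trigger with iodide after compound preincubation; score built on the fluorescence ratio of max minus min over baseline; more negative score means more quench and so TMEM16A activation or potentiation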
TMEM16A reconf: TMEM16A (mouse) chloride channel inhibition, re-confirmation | HEK293 TMEM16A/YFP-H148Q, iodide quench fluorescence; ionomycin added to raise cell calcium | AID 652189 | inhibition, % at 10 µM | hit rate 39% among 2,300 | shares compounds with TMEM16A inh;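 active = mean duplicate percent inhibition, scaled so buffer wells are 0 and the reference blocker 100, over three buffer SD above buffer mean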
TMEM16A Ca cntr: calcium mobilization counter-screen hit for TMEM16A inhibitor series | shares compounds with TMEM16A inh | TMEM16A/YFP HEK293, Fluo4 calcium mobilization | calcium response (% of ionomycin), % at 10 µM | hit rate 2% among 2,300;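 active = duplicate-averaged calcium signal over 20% of the ionomycin maximum, relative to buffer baseline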;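 also: each well's signal is peak minus trough fluorescence divided by its pre-addition baseline; 0% = buffer wells and 100% = ionomycin wells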
YFP-HEK293 quench: acts in parental YFP-HEK293 cells lacking TMEM16A, counter-screen | shares compounds with TMEM16A inh | iodide YFP quench, ionomycin | YFP ratio F(max-min)/F0 at 10 µM | 2,300 tested, under 10 active | AID 652233;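 active = yellow fluorescent protein signal ratio exceeding the buffer control mean by over 5 SD of those controls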;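 also: ratio is mean of duplicate wells from kinetic YFP trace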
ClC-1 rat inh: blocks the rat ClC-1 voltage-dependent chloride channel. shares compounds with TMEM16A inh. CHO ClC-1-YFP, iodide influx fluorescence quench; iodide control reads 0, buffer control 100. ratio percent, % at 10 µM. 2,300 tested, under 10 active. AID 652236;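 active = duplicate-mean ratio percent above the mean of iodide-only control wells, which defines zero, plus 5 of their SD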;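 also: higher percent means stronger block of ClC-1 iodide influx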
Target sequence (P35524 whole entry, looked up): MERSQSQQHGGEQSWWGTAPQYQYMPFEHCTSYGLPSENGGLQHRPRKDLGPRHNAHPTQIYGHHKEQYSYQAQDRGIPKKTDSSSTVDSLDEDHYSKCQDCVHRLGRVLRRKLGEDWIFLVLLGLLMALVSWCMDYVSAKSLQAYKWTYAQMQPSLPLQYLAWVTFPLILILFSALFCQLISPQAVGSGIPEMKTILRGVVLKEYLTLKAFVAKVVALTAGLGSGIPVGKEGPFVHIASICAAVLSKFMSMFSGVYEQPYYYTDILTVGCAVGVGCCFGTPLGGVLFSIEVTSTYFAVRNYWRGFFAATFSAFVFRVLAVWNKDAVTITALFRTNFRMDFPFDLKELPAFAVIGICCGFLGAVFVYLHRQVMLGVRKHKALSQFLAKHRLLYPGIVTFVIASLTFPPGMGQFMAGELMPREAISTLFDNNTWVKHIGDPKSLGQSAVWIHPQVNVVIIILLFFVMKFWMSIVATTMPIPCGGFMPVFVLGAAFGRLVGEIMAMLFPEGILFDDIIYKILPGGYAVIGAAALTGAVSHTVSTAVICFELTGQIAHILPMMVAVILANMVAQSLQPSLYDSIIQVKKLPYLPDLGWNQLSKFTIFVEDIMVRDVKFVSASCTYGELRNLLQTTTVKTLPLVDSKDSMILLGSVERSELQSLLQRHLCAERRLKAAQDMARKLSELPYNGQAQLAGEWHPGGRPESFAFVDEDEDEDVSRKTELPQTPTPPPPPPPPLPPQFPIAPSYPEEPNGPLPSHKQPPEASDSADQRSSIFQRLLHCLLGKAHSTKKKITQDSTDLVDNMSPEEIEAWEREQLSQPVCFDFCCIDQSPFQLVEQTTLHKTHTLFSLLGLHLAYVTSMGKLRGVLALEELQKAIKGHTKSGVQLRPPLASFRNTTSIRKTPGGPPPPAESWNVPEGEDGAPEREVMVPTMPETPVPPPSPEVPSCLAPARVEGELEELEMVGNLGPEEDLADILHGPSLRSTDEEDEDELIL
* = called active by the depositor; i = inactive; nt = not tested or not shown.

SMILES	NR3A LBD binder	TMEM16A inh	MPTP block	CRFBP-R2 block	CRFBP-R2 agonist	TMEM16A act	TMEM16A reconf	TMEM16A Ca cntr	YFP-HEK293 quench	ClC-1 rat inh
CC(=O)Nc1ccc(S(=O)(=O)c2ccc(N)cc2)cc1	0	i	-5	23	-1	i	nt	nt	nt	nt
Cc1onc(-c2c(F)cccc2Cl)c1C(=O)Nc1nc2c(s1)CCCC2	-4	100*	1	-18	0	i	i	i	-1	-9
Cc1ccc(C(=O)COC(=O)CCC(=O)Nc2cccc(Cl)c2)cc1[N+](=O)[O-]	-11	100*	2	1	3	i	i	i	-0.91	-14
CC(=O)c1c(C)[nH]c(C(=O)OCc2ccccc2)c1C	0	i	7	7	0	i	nt	nt	nt	nt
CC(=O)Nc1cc(-c2ccc(C(=O)N3CCOCC3)cc2)cn2c(-c3cccc(C(F)(F)F)c3)cnc12	nt	nt	-1	nt	nt	nt	nt	nt	nt	nt
Cc1ccc([C@@H]2CC=C(C(=O)O)[C@H](c3ccc(Cl)cc3)N2S(=O)(=O)c2ccc(C)cc2)cc1	-2	25*	1	0	17	i	16%*	i	-1	-3
COC(=O)c1cc(COc2ccc3oc(C)c(C(=O)OC)c3c2)c(C)o1	0	100*	4	45	0	i	i	i	-1.2	-11
CCC(C(=O)OCC(=O)Nc1ccc(Cl)c(S(=O)(=O)N(C)C)c1)c1ccccc1 (configuration not stated)	5	25*	22	12	-2	i	20%*	i	-1.2	-6
CCOC(=O)c1oc2cc(O)c(CC)cc2c(=O)c1-c1cscn1	-1	i	-1	-14	1	i	nt	nt	nt	nt
C=CCc1ccc(O)c(-c2cc(CC=C)ccc2O)c1	6	100*	8	-2	-1	i	32%*	i	-0.88	-4
CCOC(=O)c1ccc(NC(=S)NCCc2ccccc2)cc1	6	25*	2	28	12	i	18%*	i	-1.2	-19
CCCc1cc(=O)oc2cc(C)cc(OCC(=O)NCc3cccnc3)c12	-1	i	0	14	1	i	nt	nt	nt	nt
O=S(=O)(CCNC1CC1)NC1CCCCC1	0	nt	-2	7	0	nt	nt	nt	nt	nt
CCc1ccccc1NC(=O)Nc1ccc(F)cc1F	1	i	5	4	-1	i	nt	nt	nt	nt
CCCSc1nnc(CSc2nc3ccccc3s2)n1-c1ccccc1	-4	100*	35	32	0	i	nt	nt	nt	nt
CCOC(=O)c1sc(NC(=O)CSc2nc3c(cc2C#N)CCCCCC3)c(C#N)c1C	1	100*	47	0	8	i	i	i	-1.5	-6
Cc1cccc(N(CC(=O)N2CCc3ccccc3C2)S(C)(=O)=O)c1C	2	i	-1	6	0	i	nt	nt	nt	nt
COc1ccc(-c2cc(C(=O)NCc3cccc(Cl)c3)[nH]n2)c(C)c1	nt	nt	-1	nt	nt	nt	nt	nt	nt	nt
Cn1cc(C2N3CC4(C)CN2CC(C)(C3)C4=O)c2ccccc21 (configuration not stated)	-2	i	-2	-16	1	i	nt	nt	nt	nt
O=[N+]([O-])c1ccc(N2N=C(c3ccco3)CC2c2ccccc2)cc1 (configuration not stated)	-2	i	2	-122	51*	i	27%*	i	-0.81	8
Cc1nc(NCc2ccc3c(c2)OCO3)c2oc3ccccc3c2n1	1	25*	18	22	-1	i	i	i	-1.2	-4
O=C(COC(=O)/C=C/c1ccccc1[N+](=O)[O-])NCc1ccco1	-10	nt	-1	6	0	i	nt	nt	nt	nt
CCN(CC)S(=O)(=O)c1cccc(-c2nnc(SCc3nc4ccccc4s3)o2)c1	0	100*	1	1	0	i	18%*	i	-0.91	0
Cc1ccc(Cl)c2c(N=Nc3ccccc3)c(O)[nH]c12	0	i	3	-30	36	i	nt	nt	nt	nt
CC1C/C(=N/N=C2/NC(=O)CS2)CC(C)(C)C1 (configuration not stated)	-4	100*	2	32	-1	i	i	i	-1.2	-13
SMILES	NR3A LBD binder	TMEM16A inh	MPTP block	CRFBP-R2 block	CRFBP-R2 agonist	TMEM16A act	TMEM16A reconf	TMEM16A Ca cntr	YFP-HEK293 quench	ClC-1 rat inh
Cc1nc(NC(=O)c2cnccn2)ccc1Br	-2	i	2	21	-1	i	nt	nt	nt	nt
COc1ccc2nc3n(c(=O)c2c1)-c1ncccc1C(=O)NC3CC(C)C (configuration not stated)	nt	nt	-1	-13	0	nt	nt	nt	nt	nt
CCCCN(C(=O)CCSc1ccc(F)cc1)c1c(N)n(Cc2ccccc2)c(=O)[nH]c1=O	-2	i	0	3	1	i	nt	nt	nt	nt
CC(C)C[C@@H]1COc2cccc(N(C)CCO)c2S(=O)(=O)N1	nt	nt	-1	nt	nt	nt	nt	nt	nt	nt
COc1ccc(C)cc1NC(=O)CSCc1cc(=O)n2c(C)csc2n1	3	nt	-2	-3	-1	i	nt	nt	nt	nt
COc1cc(Cl)ccc1OCc1cc(C(=O)N(C)Cc2cccc3cnccc23)no1	-4	100*	0	-1	0	i	25%*	i	-1.1	-13
CC1Sc2ccc(S(=O)(=O)N(C)Cc3ccccc3)cc2NC1=O (configuration not stated)	1	25*	0	-8	-2	i	i	i	-0.82	-10
C[C@H](CO)N1C[C@H](C)[C@H](CN(C)C(=O)c2ccccc2)OCc2cnnn2CCCC1=O	nt	nt	-1	0	-1	nt	nt	nt	nt	nt
CCOC(=O)CNC(=O)Cn1cnc2c(cnn2-c2ccc(C)cc2)c1=O	1	i	0	-1	0	i	nt	nt	nt	nt
